This note sets out measurements from PubChem BioAssay (NCATS).

Inconclusive results are not listed. A call without a number means that no potency is given here. Calls of active or inactive are those of the source. Calls follow the shape of the dose curve; as a rule, active = well fitted cell-killing curve with a large enough effect; inconclusive = small, poorly fitted or top-dose-only effect; inactive = flat fitted curve, though single readings scatter.
Potency is read from the fitted curve at half-maximal effect.

This assay is described as follows: Identifying Small Molecule Inhibitors of Pancreatic Cancer Stem Cells (SN12C, Adherent) (AID 1259358).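 Also: cell survival measured after 48 h of compound exposure.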 The settings on record: viability/growth inhibition; series mostly up to 46.1 µM. From the text: Progenitor-like cancer cells, often referred to as cancer stem cells (CSC), are believed to be the drivers of therapeutic resistance and rapid recurrence. CSCs are postulated to reside in specific niches characterized by low oxygen tension, limited nutrient supply, and high redox load. Selectively targeting CSC, alone or in combination with cytotoxic agents, as a means to produce durable remissions is an appealing concept. Modeling these cells in in vitro setting is an important step in finding new therapies and/or targets. Multiple reports highlight that forcing cells in culture into 3-dimensionaly architectures (spheroids) re-establishes key progenitor-like transcriptional signatures. Pancreatic cancer is among the diseases with the most dismal outlook which is driven, largely, by recurance following front-line therapies. […] In hopes of deriving new insight into the targeting of these pancreatic CSCs we examined three established pancreatic cancer cell lines in cytotoxicity assays versus a collection of approved and investigational drugs. Importantly, we screened these lines as traditional monolayer (2D) and spheroid (3D) formats to gain an appreciation of agents with differential activity.
Multicellular tumor spheroids from Panc1, MiaPaCa-2, and the primary low-passage tissue culture line SB.06 were seeded in stem cell media (SCM) in nonadherent 6-well plates coated with hydrogel (Corning Life Sciences, Chelmsford, Mass) and pancreatic spheres generated for 14 days before screening. Cells were seeded into 1536-well solid-bottom white tissue culture treated Greiner Bio One Plates (789173-F) using a MultiDrop Combi (Thermofisher Scientific) dispenser and a small sterile cassette. One column was media alone to be used as a :"no cells" control. The plates were then covered with sterilized stainless steel gasketed lids from Kalypsys. After allowing cells to attach for 4 hours, 23 nL of test compound or control (negative control DMSO and positive control 9.2 uM Bortezomib-final) were added from a 1536-well polypropylene compound source plate to each well using a 1536 head pin tool from Kalypsys. Cells were then incubated for 48 hours at 37C, 95% relative humidity and 5% CO2. After 48 hours, plates were removed from the incubator and 3 uL of CellTiter-Glo (Promega) was added using an Aurora Flying Reagent Dispenser Bioraptor. Plates were incubated at room temperature for 10 minutes prior to reading the luminescence on the Viewlux (PerkinElmer). The relative luciferase units are used to calculate the percent activity using the activity of DMSO in the cells and no cells columns for normalization of no inhibition and full inhibition respectively.
Take `NC(=O)Nc1cc(-c2ccc(CN3CCOCC3)c(F)c2)sc1C(=O)N[C@H]1CCCNC1`: the Potency was 833 nM (active).

Consider `CNC1CCN(C(Cc2cccc(-c3ccncc3)c2)C(=O)c2sc3c(F)ccc(F)c3c2Cl)CC1` (configuration not stated), for which the Potency was 26400 nM (active). Take `CCOc1cc2ncc(C#N)c(Nc3ccc(OCc4ccccn4)c(Cl)c3)c2cc1NC(=O)/C=C/CN(C)C`: the Potency was 418 nM (active).

For the compound `O=c1cc(C2=CC=CC3Sc4ccccc4SC23)oc(N2CCOCC2)c1` (configuration not stated), the Potency result was “inactive”. For the compound `CCCCCCCCCCCCCCCCCCOP(=O)([O-])OC1CC[N+](C)(C)CC1`, the Potency result was “inactive”.

As for `CCC1(O)CC2CN(CCc3c([nH]c4ccccc34)[C@@](C(=O)OC)(c3cc4c(cc3OC)N(C=O)[C@H]3[C@](O)(C(=O)OC)[C@H](OC(C)=O)[C@]5(CC)C=CCN6CC[C@]43[C@@H]65)C2)C1` (some centres not stated), the Potency is 1180 nM (active). With `C[C@@H]1CCN(C(=O)CC#N)C[C@@H]1N(C)c1ncnc2[nH]ccc12`, the Potency result is “inactive”. For `CN(NC(=O)CC(=O)NN(C)C(=S)c1ccccc1)C(=S)c1ccccc1`, the Potency result was “inactive”.

As for `Cc1nnc(C(C)C)n1C1CC2CCC(C1)N2CC[C@H](NC(=O)C1CCC(F)(F)CC1)c1ccccc1` (some centres not stated), the Potency result was “inactive”. As for `CC(NC(=O)Cc1cc(F)cc(F)c1)C(=O)NC(C(=O)OC(C)(C)C)c1ccccc1` (configuration not stated), the Potency entry is “inactive”. To `CCC1(Cc2ccc(N)cc2)CCC(=O)NC1=O` (configuration not stated) belongs “inactive”; to `O=C(O)CC/C=C\CC[C@H]1[C@@H](N2CCCCC2)[C@@H](O)C[C@@H]1OCc1ccc(-c2ccccc2)cc1`, “inactive”.
